Measured values from PubChem BioAssay (NCATS).
Results filed as inconclusive are left out. Where a call stands in place of a potency, no number is given. A number with no mark means an inactive call. Calls of active or inactive are those of the source. The call rests on the fitted dose curve; in most records, active means well fitted curve in the direction sought with a large enough effect; inconclusive means small, poorly fitted or top-dose-only effect, or another doubt; inactive means no such curve, though single readings can be large; an effect the other way counts as inactive or inconclusive.

Key:
[1] = system: CRL-7250; experiment: Cytotoxic Profiling of Annotated Libraries Using Quantitative High-Throughput Screening (AID 1296008); details: Five cell lines viability, CellTiter-Glo ATP luminescence, 48-72 h; max response: active compounds read low; further: nearly all actives have a fitted effect of over 60% in size; further: potency means the concentration at half of the fitted maximal effect
Summary of the method: (§1)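 Cells exposed to compounds for 48 or 72 hr at 37 degrees Celsius. Viability read as ATP-coupled luminescence with CellTiter-Glo after 10 min at room temperature.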

[2] = system: HEK293; experiment: as above; details: Five cell lines viability, CellTiter-Glo ATP luminescence, 48-72 h; max response: active compounds read low
Summary of the method: as §1

[3] = system: HaCat; experiment: as above; details: Five cell lines viability, CellTiter-Glo ATP luminescence, 48-72 h; max response: active compounds read low
Summary of the method: as §1

[4] = system: NIH3T3; experiment: as above; details: Five cell lines viability, CellTiter-Glo ATP luminescence, 48-72 h; max response: active compounds read low
Summary of the method: as §1

[5] = system: C33A; experiment: Primary qHTS to identify gynecologic anti-cancer compounds using libraries of approved drugs and bioactive compounds (AID 1345084); details: Gynecologic cancer cell panel viability, ATPlite luminescence, 48 h; series mostly up to 57.5 µM; further: nearly all actives have a fitted effect of over 55% in size; further: potency means the concentration at half of the fitted maximal effect
Summary of the method: (§2)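 Cells, 1,000 per well, were allowed to settle for 16 h at 37 C before compound addition. Five concentrations were tested for 48 h, and viability was read by ATPlite luminescence after 15 min at room temperature.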

[6] = system: CAOV3; experiment: as above; details: Gynecologic cancer cell panel viability, ATPlite luminescence, 48 h; series mostly up to 57.5 µM
Summary of the method: as §2

[7] = system: CASKI; experiment: as above; details: Gynecologic cancer cell panel viability, ATPlite luminescence, 48 h; series mostly up to 57.5 µM
Summary of the method: as §2

[8] = system: Es-2; experiment: as above; details: Gynecologic cancer cell panel viability, ATPlite luminescence, 48 h; series mostly up to 57.5 µM
Summary of the method: as §2

[9] = system: HeLa; experiment: as above; details: Gynecologic cancer cell panel viability, ATPlite luminescence, 48 h; series mostly up to 57.5 µM
Summary of the method: as §2

[10] = system: Hek293T; experiment: as above; details: Gynecologic cancer cell panel viability, ATPlite luminescence, 48 h, control line for the selectivity index; series mostly up to 57.5 µM
Summary of the method: as §2

[11] = system: JEG-3; experiment: as above; details: Gynecologic cancer cell panel viability, ATPlite luminescence, 48 h; series mostly up to 57.5 µM
Summary of the method: as §2

[12] = system: OV90; experiment: as above; details: Gynecologic cancer cell panel viability, ATPlite luminescence, 48 h; series mostly up to 57.5 µM
Summary of the method: as §2

[13] = system: HACAT; experiment: qHTS assay to identify novel small-molecules to repurpose for Merkel cell carcinoma treatment (AID 1296009); details: MCC and control cell lines, CellTiter-Glo viability, 72 h; at 44.8 µM (top of the series) unless noted; further: nearly all actives have a fitted effect of over 60% in size
Summary of the method: (§3)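 CellTiter-Glo luminescence after 72 hr compound exposure at 37 degree celsius gave cell viability. Libraries NPC and MIPE were run as 8- and 11-point dose responses; RLUs normalized to DMSO (negative) and no-cell (cytotoxicity) controls.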

[14] = system: NIH3T3; experiment: as above; details: MCC and control cell lines, CellTiter-Glo viability, 72 h; series mostly up to 44.8 µM
Summary of the method: as §3

O=C(Cc1cccc(OC(F)(F)F)c1)Nc1ccc(CCCCc2nnc(NC(=O)Cc3ccccn3)s2)nn1
Potency [1]: 0.0166 µM (active)
Potency [2]: 16.6 µM (active)
Potency [3]: 23.4 µM (active)
Potency [4]: 26.3 µM (active)

C1=C/COCc2cc(ccc2OCCN2CCCC2)Nc2nccc(n2)-c2cccc(c2)COC/1
Potency [1]: 6.51 µM (active)
Potency [2]: 2.06 µM (active)
Potency [3]: 5.8 µM (active)
Potency [4]: 4.11 µM (active)
Potency [5]: 11.2 µM (active)
Potency [6]: 11.2 µM (active)
Potency [7]: 3.55 µM (active)
Potency [8]: 14.1 µM (active)
Potency [9]: 3.98 µM (active)
Potency [10]: 7.94 µM (active)
Potency [11]: 11.2 µM (active)
Potency [12]: 17.8 µM (active)

CC[C@@H](Nc1c(Nc2cccc(C(=O)N(C)C)c2O)c(=O)c1=O)c1cc(C(C)C)co1
max response [1]: 4.29%
max response [2]: -14.3%
outcome [3]: inactive
max response [4]: -6.94%
outcome [13]: inactive
Potency [5]: inactive
Potency [6]: inactive
Potency [7]: inactive
Potency [8]: inactive
Potency [9]: inactive
Potency [10]: inactive
Potency [11]: inactive
Potency [12]: inactive

CC(=O)OC(C)(C)/C=C/C(=O)C(C)(O)C1C(O)CC2(C)C3CC=C(C(C)(C)C(=O)O)C(CC(=O)O)C3(C)C(=O)CC12C (configuration not stated)
max response [1]: 2%
max response [2]: -1.12%
outcome [3]: inactive
outcome [4]: inactive
outcome [13]: inactive [at 17.4 µM]
Potency [14]: inactive
Potency [5]: inactive
Potency [7]: inactive
Potency [8]: inactive
Potency [9]: inactive
Potency [10]: inactive
Potency [11]: inactive
Potency [12]: inactive

COc1cc(Br)c(S(=O)(=O)Nc2ccc(Cl)c(O[C@@H]3CCN(C)C3)c2)cc1OC
outcome [1]: inactive
Potency [2]: 7.31 µM (active)
outcome [3]: inactive
max response [4]: -15.8%
outcome [13]: inactive
Potency [6]: inactive
Potency [8]: inactive
Potency [9]: inactive
Potency [11]: inactive

COc1cc(S(C)(=O)=O)ccc1Nc1nc2ccc(-c3ccc(NC(=O)[C@H](C)c4ccc(F)cc4)cc3)cn2n1
outcome [1]: inactive
Potency [2]: 0.331 µM (active)

N#Cc1ccnc(Nc2cc(C3CCN(C4COC4)CC3)cc(N3CCC(F)(F)C3)n2)c1
Potency [1]: 11.7 µM (active)
Potency [2]: 8.31 µM (active)
Potency [3]: 23.4 µM (active)
Potency [4]: 20.9 µM (active)

COc1cc(C[C@H]2C(=O)OC[C@@H]2Cc2ccc(OC)c(OC)c2)ccc1O
Potency [1]: 0.508 µM (active)
Potency [2]: 1.01 µM (active)
outcome [3]: inactive
max response [4]: -24.5%
outcome [13]: inactive
Potency [6]: inactive
Potency [9]: inactive
Potency [11]: inactive
Potency [12]: inactive

CN1C(=O)c2sccc2N(C)c2nc(Nc3ccc(S(N)(=O)=O)cc3)ncc21
Potency [1]: 7.41 µM (active)
Potency [2]: 11.7 µM (active)
Potency [3]: 18.6 µM (active)
Potency [4]: 16.6 µM (active)

O=c1cc(NCCCN[C@@H]2CCOc3c(Br)cc(Br)cc32)[nH]c2ccsc12
max response [1]: 1.96%
Potency [2]: 5.8 µM (active)
max response [3]: -8.13%
max response [4]: 2.02%
Potency [5]: inactive
Potency [6]: inactive
Potency [7]: inactive
Potency [8]: inactive
Potency [9]: inactive
Potency [11]: inactive
Potency [12]: inactive

COc1cc(O)cc(OC2OC(CO)C(O)C(O)C2O)c1 (configuration not stated)
max response [1]: -0.834%
max response [2]: 0.556%
max response [3]: -5.91%
outcome [4]: inactive
Potency [14]: inactive
Potency [5]: inactive
Potency [6]: inactive
Potency [7]: inactive
Potency [8]: inactive
Potency [9]: inactive
Potency [10]: inactive
Potency [11]: inactive
Potency [12]: inactive

CCC(CC)C(=O)OC12C(OC(=O)C(C)C)C(C)C3(O)C(C=C(CO)CC4(O)C(=O)C(C)=CC43)C1C2(C)C (configuration not stated)
max response [1]: 0.624%
max response [2]: -5.82%
outcome [3]: inactive
outcome [4]: inactive
outcome [13]: inactive [at 17.4 µM]
Potency [14]: inactive
Potency [5]: inactive
Potency [6]: inactive
Potency [7]: inactive
Potency [8]: 0.0708 µM (active)
Potency [9]: inactive
Potency [10]: inactive
Potency [11]: inactive

CC[C@H]1CN(c2nc(N)c(C(N)=O)nc2Cl)CCN1C1CCN(Cc2ccc(Cl)cc2)CC1
max response [1]: 4.79%
max response [2]: -6.38%
outcome [3]: inactive
max response [4]: 0.303%
outcome [13]: inactive
Potency [5]: inactive
Potency [6]: inactive
Potency [7]: inactive
Potency [8]: inactive
Potency [9]: inactive
Potency [10]: inactive
Potency [11]: inactive
Potency [12]: inactive

C=C(C)Cn1c(SCC(=O)c2cccs2)nc2sc3c(c2c1=O)CCCC3
max response [1]: -0.048%
Potency [2]: 1.64 µM (active)
max response [3]: 2.85%
Potency [4]: 1.84 µM (active)
Potency [5]: inactive
Potency [6]: inactive
Potency [7]: inactive
Potency [8]: inactive
Potency [12]: inactive

Cc1cc(-c2ncc(-c3cccnc3)cc2/C=C/c2ccccc2)cnc1-c1cccnc1
outcome [1]: inactive
Potency [2]: 2.59 µM (active)
outcome [3]: inactive
max response [4]: 3.84%
outcome [13]: inactive
Potency [5]: inactive
Potency [6]: inactive
Potency [7]: inactive
Potency [8]: inactive
Potency [9]: inactive
Potency [10]: inactive
Potency [11]: inactive
Potency [12]: inactive
